A short description of test [1]: NCI Yeast Anticancer Drug Screen. Data for the rad50 strain (AID 155).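 Further: 0% = growth of vehicle-only cultures of the same strain.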 The settings on record: S. cerevisiae rad50 strain growth inhibition, stronger effect = higher value. A digest of the protocol: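 Genetically altered yeast (DNA repair pathway); compound treatment; growth inhibition vs vehicle ctrl.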
Test [2] in a line: NCI Yeast Anticancer Drug Screen. Data for the mec2-1 strain (AID 157). Conditions: S. cerevisiae mec2-1 strain, stronger effect = higher value. The procedure, abridged:
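mec2-1 yeast strain, carrying an alteration in DNA damage repair or cell cycle control, was exposed to compounds; growth inhibition was measured relative to vehicle-treated controls.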

The nature of test [3]: NCI Yeast Anticancer Drug Screen. Data for the sgs1 mgt1 strain (AID 161).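 Further: 0% = growth of cultures given vehicle only.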 The settings on record: S. cerevisiae sgs1 mgt1 strain, stronger effect = higher value. The procedure, abridged: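 Growth of a repair-deficient yeast mutant was monitored after compound treatment and expressed as inhibition relative to vehicle-treated cultures.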
Test [4] can be described thus: NCI Yeast Anticancer Drug Screen. Data for the cln2 rad14 strain (AID 165).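 Further: 0% = growth equal to vehicle treated cultures.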 The settings on record: S. cerevisiae cln2 rad14 strain, stronger effect = higher value. A digest of the protocol: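 Yeast carrying cln2 and rad14 alterations (cell cycle control and DNA damage repair) were exposed to compounds. Growth inhibition was measured against vehicle-treated controls.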
The nature of test [5]: NCI Yeast Anticancer Drug Screen. Data for the bub3 strain (AID 167). Conditions: S. cerevisiae bub3 mutant strain, stronger effect = higher value. The procedure, abridged:
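Yeast carrying a defined mutation is treated with each compound, and growth is compared with that of vehicle-exposed cells to give inhibition.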

Test [6] in a line: NCI Yeast Anticancer Drug Screen. Data for the mlh1 rad18 strain (AID 175). Conditions: S. cerevisiae mlh1 rad18 strain growth inhibition, stronger effect = higher value. The procedure, abridged:
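Growth inhibition of the yeast strain was measured after compound exposure and expressed relative to vehicle-treated controls. The strain carries defined defects in DNA damage repair.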

[7] abbreviates: at 5.0 µM (retest, dose inferred, filed as 0.5).
The mark [8] stands for this setting: at 50.0 µM (retest, dose inferred, filed as 5.0).

Compounds without any hit were thinned out: in the full panel of roughly 79,000, 15% have a hit. Values without a mark were called inactive. Activity calls are given as the source filed them. No stated cut-off is given here; in the data, active means growth inhibition above about 70%; inactive means the rest.

With `N#Cc1ccc(Cl)cc1[N+](=O)[O-]`, the growth inhibition in test [1] (setting [7]) was 31%; in test [1] (setting [8]), 97% (active); in test [1] (at 50.0 µM) it was 90.3% (active); in test [2] (setting [7]), 15%; in test [2] (setting [8]) it was 98% (active); in test [2] (at 50.0 µM) it was 92% (active). For the same molecule, the growth inhibition was 36% in test [3] (setting [7]); 96% (active) in test [3] (setting [8]); 90.8% (active) in test [3] (at 50.0 µM); 38% in test [4] (setting [7]); 96% (active) in test [4] (setting [8]); 91% (active) in test [4] (at 50.0 µM). Further, the growth inhibition was 52% in test [5] (setting [7]); 97% (active) in test [5] (setting [8]); 90.2% (active) in test [5] (at 50.0 µM); 42% in test [6] (setting [7]); 96% (active) in test [6] (setting [8]); 90.4% (active) in test [6] (at 50.0 µM).

On to `CC(C)=CCC/C(C)=C/COc1ccc(/C=C2/C(=O)N(O)[C@@H](C)C(=O)N2O)cc1`, for which the growth inhibition in test [1] (setting [7]) was 51%; in test [1] (setting [8]), 97% (active); in test [1] (at 50.0 µM) it was 80.8% (active); in test [2] (setting [7]), 52%; in test [2] (setting [8]) it was 98% (active); in test [2] (at 50.0 µM) it was 78.2% (active). For the same molecule, the growth inhibition in test [3] (setting [7]) was 66%; in test [3] (setting [8]) it was 92% (active); in test [3] (at 50.0 µM) it was 78.9% (active); in test [4] (setting [7]), 54%; in test [4] (setting [8]), 89% (active); in test [4] (at 50.0 µM) it was 70.7% (active). The growth inhibition in test [5] (setting [7]) is 68%; in test [5] (setting [8]), 97% (active); in test [5] (at 50.0 µM), 83.3% (active); in test [6] (setting [7]) it was 32%; in test [6] (setting [8]), 96% (active); in test [6] (at 50.0 µM), 79.2% (active).

On to `O=[N+]([O-])c1cc([N+](=O)[O-])c2ccccc2c1O`, for which the growth inhibition in test [1] (setting [7]) was 17%; in test [1] (setting [8]), 90% (active); in test [1] (at 50.0 µM), 75% (active); in test [2] (setting [7]) it was 8%; in test [2] (setting [8]), 90% (active); in test [2] (at 50.0 µM) it was 65.1%. In addition, the growth inhibition in test [3] (setting [7]) is 7%; in test [3] (setting [8]), 89% (active); in test [3] (at 50.0 µM), 88.8% (active); in test [4] (setting [7]), -6%; in test [4] (setting [8]) it was 48%; in test [4] (at 50.0 µM), 52%. Moreover, the growth inhibition was 2% in test [5] (setting [7]); 87% (active) in test [5] (setting [8]); 61% in test [5] (at 50.0 µM); 9% in test [6] (setting [7]); 92% (active) in test [6] (setting [8]); 82.3% (active) in test [6] (at 50.0 µM).

For the molecule `Cc1cc(Cl)cc2c1NC(=O)C2(O)C/C(=N/NC(=O)CC#N)c1cccc([N+](=O)[O-])c1` (stereo not given), the growth inhibition is 4% in test [1] (setting [7]); 20% in test [1] (setting [8]); 59.1% in test [1] (at 50.0 µM); -13% in test [2] (setting [7]); 35% in test [2] (setting [8]); 38.1% in test [2] (at 50.0 µM). Further, the growth inhibition in test [3] (setting [7]) was -1%; in test [3] (setting [8]), -4%; in test [3] (at 50.0 µM) it was 62.2%; in test [4] (setting [7]), -3%; in test [4] (setting [8]), 1%; in test [4] (at 50.0 µM), 9.4%. The growth inhibition in test [5] (setting [7]) was 1%; in test [5] (setting [8]), 13%; in test [5] (at 50.0 µM), 15.4%; in test [6] (setting [7]) it was 1%; in test [6] (setting [8]) it was -23%; in test [6] (at 50.0 µM), 76.8% (active).

Regarding `COC(=O)N1C2C=CC(=O)C(C=C2)N1C(=O)OC` (stereo not given), the growth inhibition in test [1] (setting [7]) is -3%; in test [1] (setting [8]) it was 30%; in test [1] (at 50.0 µM), 33.9%; in test [2] (setting [7]) it was 2%; in test [2] (setting [8]), 38%; in test [2] (at 50.0 µM) it was 53.2%. Also, the growth inhibition in test [3] (setting [7]) is 0%; in test [3] (setting [8]) it was 58%; in test [3] (at 50.0 µM) it was 47%; in test [4] (setting [7]), 1%; in test [4] (setting [8]) it was 23%; in test [4] (at 50.0 µM) it was 36.4%. Further, the growth inhibition in test [5] (setting [7]) was -1%; in test [5] (setting [8]), 34%; in test [5] (at 50.0 µM), 60.6%; in test [6] (setting [7]), 18%; in test [6] (setting [8]) it was 79% (active); in test [6] (at 50.0 µM) it was 85% (active).

Regarding `O=[N+]([O-])c1cnc(Sc2cncc[n+]2[O-])s1`, the growth inhibition in test [1] (setting [7]) was 99% (active); in test [1] (setting [8]), 99% (active); in test [1] (at 50.0 µM), 99.5% (active); in test [2] (setting [7]) it was 100% (active); in test [2] (setting [8]) it was 100% (active); in test [2] (at 50.0 µM) it was 99.4% (active). The growth inhibition in test [3] (setting [7]) was 99% (active); in test [3] (setting [8]), 100% (active); in test [3] (at 50.0 µM) it was 99.3% (active); in test [4] (setting [7]), 98% (active); in test [4] (setting [8]), 99% (active); in test [4] (at 50.0 µM) it was 99.3% (active). In addition, the growth inhibition is 99% (active) in test [5] (setting [7]); 99% (active) in test [5] (setting [8]); 99.5% (active) in test [5] (at 50.0 µM); 99% (active) in test [6] (setting [7]); 99% (active) in test [6] (setting [8]); 99.5% (active) in test [6] (at 50.0 µM).

In the case of `CC(Br)Cc1ccc2c(c1)OCO2` (stereo not given), the growth inhibition in test [1] (setting [7]) is 3%; in test [1] (setting [8]) it was 0%; in test [1] (at 50.0 µM), 1.15%; in test [2] (setting [7]) it was 2%; in test [2] (setting [8]), -2%; in test [2] (at 50.0 µM), 44.5%. For the same molecule, the growth inhibition in test [3] (setting [7]) was 3%; in test [3] (setting [8]), -3%; in test [3] (at 50.0 µM), 19.8%; in test [4] (setting [7]), 3%; in test [4] (setting [8]), -1%; in test [4] (at 50.0 µM), -3.8%. Besides, the growth inhibition in test [5] (setting [7]) was -10%; in test [5] (setting [8]), -14%; in test [5] (at 50.0 µM), -28.5%; in test [6] (setting [7]) it was -4%; in test [6] (setting [8]), 1%; in test [6] (at 50.0 µM), -12.4%.

On to `CC(C)C1(Cl)CCC2C3(C)CCCC(C)(C(=O)O)C3CC(Cl)C2(Cl)C1Cl` (stereo not given), for which the growth inhibition is 3% in test [1] (setting [7]); 75% (active) in test [1] (setting [8]); 80.8% (active) in test [1] (at 50.0 µM); 5% in test [2] (setting [7]); 78% (active) in test [2] (setting [8]); 74.9% (active) in test [2] (at 50.0 µM). In addition, the growth inhibition was 17% in test [3] (setting [7]); 61% in test [3] (setting [8]); 70% (active) in test [3] (at 50.0 µM); -12% in test [4] (setting [7]); 84% (active) in test [4] (setting [8]); 95.8% (active) in test [4] (at 50.0 µM). Moreover, the growth inhibition was 14% in test [5] (setting [7]); 79% (active) in test [5] (setting [8]); 72.5% (active) in test [5] (at 50.0 µM); -15% in test [6] (setting [7]); 78% (active) in test [6] (setting [8]); 86.7% (active) in test [6] (at 50.0 µM).

As to `CN(C)CCCNc1c(C#N)[n+]([O-])c2cc(Cl)ccc2[n+]1[O-]`, the growth inhibition in test [1] (setting [7]) is 59%; in test [1] (setting [8]) it was 93% (active); in test [1] (at 50.0 µM), 66.7%; in test [2] (setting [7]) it was 72% (active); in test [2] (setting [8]), 93% (active); in test [2] (at 50.0 µM), 43.5%. The growth inhibition was 60% in test [3] (setting [7]); 90% (active) in test [3] (setting [8]); 61.9% in test [3] (at 50.0 µM); 70% (active) in test [4] (setting [7]); 90% (active) in test [4] (setting [8]); 45.6% in test [4] (at 50.0 µM). Moreover, the growth inhibition in test [5] (setting [7]) was 88% (active); in test [5] (setting [8]) it was 94% (active); in test [5] (at 50.0 µM) it was 60%; in test [6] (setting [7]), 80% (active); in test [6] (setting [8]) it was 93% (active); in test [6] (at 50.0 µM), 68.8%.

Take `CC(=O)Nc1ccc(/C=C2/NC(=S)N(/C=C3\C(=O)Oc4ccccc4C3=O)C2=O)cc1`: the growth inhibition in test [1] (setting [7]) is -10%; in test [1] (setting [8]) it was 50%; in test [1] (at 50.0 µM), 70.7% (active); in test [2] (setting [7]), -19%; in test [2] (setting [8]) it was 60%; in test [2] (at 50.0 µM), 76.5% (active). Besides, the growth inhibition was -6% in test [3] (setting [7]); 29% in test [3] (setting [8]); 78.7% (active) in test [3] (at 50.0 µM); -15% in test [4] (setting [7]); 64% in test [4] (setting [8]); 86% (active) in test [4] (at 50.0 µM). The growth inhibition was -12% in test [5] (setting [7]); 36% in test [5] (setting [8]); 67.2% in test [5] (at 50.0 µM); -9% in test [6] (setting [7]); 44% in test [6] (setting [8]); 76.2% (active) in test [6] (at 50.0 µM).

The values above are taken from PubChem BioAssay (NCI).
